Source: PubChem
Compounds with a hit are over-represented: about 6.8% of the library has one in this group of screens.
SW480 rerep = DNA re-replication induction in SW480 cells. SW480 DNA re-replication, Hoechst DNA content imaging, 48 h. Potency, µM (series often up to 46.1 µM), for the others: top-dose re-replication activation, actives largely listed as activators. 340,000 tested, 1.8% active. AID 624297; also: % of control where 0% means no effect; nearly all actives have a fitted effect of over 55% in size
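250 cells/well; 23 nL cpd via pin tool; 48 hr, 37 C, 5% CO2; Hoechst 40 min; imager read of total nuclear intensity, ex 405/em 500-530 nm.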
PTAP TSG101 blk = blocks PTAP/TSG101 interaction to inhibit HIV-1 budding | Fluorescence polarization, FITC-PTAP peptide / Tsg101 binding | 340,000 tested, under 10 active | Potency, µM (doses to about 115 µM), without a hit: at the top dose activity change, negative = inhibition, usual class: inhibitors; active = well fitted inhibition curve with a large enough effect in the main read-out, with a control signal flat, not every such curve was filed as active; inconclusive = small, poorly fitted or top-dose-only effect, or effect the other way, or a change in a side signal; inactive = no such curve, though single readings can be large or run the other way; also: % of control where 0% means no effect
Target sequence (Q99816 whole entry, looked up): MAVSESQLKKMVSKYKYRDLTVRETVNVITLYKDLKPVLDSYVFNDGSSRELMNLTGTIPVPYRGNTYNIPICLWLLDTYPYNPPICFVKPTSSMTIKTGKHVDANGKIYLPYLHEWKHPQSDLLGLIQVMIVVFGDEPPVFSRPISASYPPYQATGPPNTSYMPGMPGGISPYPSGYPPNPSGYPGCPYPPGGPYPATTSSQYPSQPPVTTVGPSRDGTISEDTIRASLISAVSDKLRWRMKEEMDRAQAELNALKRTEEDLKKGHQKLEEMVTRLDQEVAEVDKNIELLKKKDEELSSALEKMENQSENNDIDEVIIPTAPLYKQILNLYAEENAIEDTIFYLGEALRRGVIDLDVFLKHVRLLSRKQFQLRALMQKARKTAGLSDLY
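Tsg101 binding domain (10 uM final) was mixed with compound and a FITC-labeled PTAP peptide (50 nM final) in HEPES pH 7.5 buffer with NaCl, Tween 20, EDTA and TCEP; fluorescence polarization was read after 20 min at r.t.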
MCF10A rereplic = DNA re-replication induction in MCF 10a cells; 350,000 tested, 2.9% active; MCF 10A DNA re-replication, Hoechst nuclear intensity, 48 h; Potency, µM (series often up to 46.1 µM), for the others: at the highest dose activity, positive = re-replication, hits mostly activators; AID 624296; also: % of control where 0% means no effect; nearly all actives have a fitted effect of over 50% in size
PINK1 modulator = PINK1 expression modulation; 410,000 tested, 0.2% active; PINK1 immunofluorescence, high-content cytometry, 24 h; Potency, µM (titrated, usually from 76.6 µM), for the others: at the top dose activation (PINK1 increase), usual class: activators; active = well fitted activation curve with a large enough effect; inconclusive = small, poorly fitted or top-dose-only effect; cell line not stated here; also: % of control where 0% means no effect; nearly all actives have a fitted effect of over 65% in size
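Fluorescence from anti-PINK1 antibody, together with nuclear and cell stains, was scanned on a laser-scanning cytometer. Before staining, stable-line cells were incubated 24 hours with compounds at 5 concentrations; primary antibody 12 h at 10 degrees C.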
KB-V1 MDR tox = kills drug-selected multidrug resistant KB-V1 cells. KB-V1 MDR cells viability, CellTiter-Glo, 72 h. Potency, µM (series often up to 46.1 µM), actives largely listed as cytotoxic. 400,000 tested, 3.4% active; also: % is scaled to controls: 0 for no effect and ±100 for the full control effect; nearly all actives have a fitted effect of over 60% in size
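Cytotoxicity toward P-gp-expressing KB-V1 cells was determined as loss of CellTiter-Glo luminescence after 72 h at 37 degrees C. Compounds were tested in quantitative HTS format across a concentration range, with curves fitted to normalized data.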
KB-3-1 cytotox = KB-3-1 parental cell cytotoxicity | KB-3-1 viability, CellTiter-Glo ATP luminescence, 72 h | Potency, µM (top dose mostly 46.1 µM), hits mostly cytotoxic | 400,000 tested, 1.4% active; also: % is scaled to controls: 0 for no effect and ±100 for the full control effect; nearly all actives have a fitted effect of over 60% in size
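Screening of KB-3-1 cells (DMEM, 10% FBS, phenol-red free) ran from lowest to highest compound concentration; after 72 h at 37 °C viability was read luminescently and curves fitted.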
The depositor's hits bear a star; i = inactive; ? = inconclusive; / = no result given; [ ] = dose if it differs, or a comment. Unless noted, calls follow the shape of the dose curve; as a rule, active = well fitted curve in the direction sought with a large enough effect; inconclusive = small, poorly fitted or top-dose-only effect, or another doubt; inactive = no such curve, though single readings can be large; an effect the other way counts as inactive or inconclusive. Potency is read from the fitted curve at half-maximal effect.

SMILES	SW480 rerep	PTAP TSG101 blk	MCF10A rereplic	PINK1 modulator	KB-V1 MDR tox	KB-3-1 cytotox
CC(=NNc1nc2ccccc2o1)c1ncccn1	?	-0.8%	?	0.0%	?	1.84µM*
COCCNc1nc(NCCNC(C)=O)c2sc(-c3ccccc3)cc2n1	/	/	/	0.5%	i	i
CCOc1ccc(CCNC(=O)c2sc3ncccc3c2-n2cccc2)cc1OCC	/	/	/	0.1%	?	i
CCCCNC(=O)c1cc(-c2ccc(F)cc2)on1	-6.7%	-7.3%	-8.1%	-0.9%[38.3 µM]	16.4µM*	18.4µM*
S=C(NCCN1CCCCC1)Nc1ccc(Br)cc1	16.4µM*	0.2%	-0.3%	4.4%	i	i
O=S(=O)(Nc1nc2ccccc2nc1N1CCc2ccccc2C1)c1ccc(Br)cc1	-0.4%	-8.7%	14.6µM*	?	i	?
CC(=O)N1C=CN(C(C)=O)C(c2cn(C)c3ccccc23)C1c1cn(C)c2ccccc12 (stereo unspecified)	8.0%	-3.4%	7.4%	6.7%	23.1µM*	?
COc1ccc(-c2cc3nc(C)cc(NCCO)n3n2)cc1	-12.2%	-4.1%	-1.0%	/	?	i
Cc1cc(Cl)ccc1NC(=O)CN1C(=O)NC2(CCCC2)C1=O	-7.9%	0.9%	5.6%	0.3%	i	?
COc1ccc(OC)c(N(CC(=O)NCCSc2ccccc2)S(C)(=O)=O)c1	-0.9%	-0.7%	0.1%	-1.2%	23.1µM*	i
COC(=O)c1cc(NC(=O)c2cccc(C(F)(F)F)c2)c(=O)oc1C	1.0%	-1.8%	-1.6%	6.2%	i	i
CC(=O)N1CCN(C(=O)/C(C#N)=C/c2ccc3c(c2)OCO3)CC1	-3.0%	-0.5%	11.0%	0.8%	i	i
C=CCc1cccc2cc(C(=O)N3CCN(C(=O)c4ccco4)CC3)c(=O)oc12	?	-3.3%	13µM*	/	?	i
CCOc1ccc(-n2c(=O)c3c(C)c(C)sc3n(CC(=O)N(CC)Cc3ccccc3)c2=O)cc1	/	/	/	1.6%	i	i
Cc1nc(C)n(CC(=O)N2CCOc3ccc(CN4CCN(C)C[C@@H]4c4ccccc4)cc3C2)n1	/	/	/	0.1%	/	/
CCOc1cc(CNCCSc2nnnn2C)cc(Br)c1OCc1ccccc1	?	-9.0%	14.6µM*	-1.0%	?	?
Cc1ccc(CNC(=O)CCCCn2c(=O)[nH]c3ccsc3c2=O)cc1	-3.2%	-1.3%	2.2%	-1.1%	i	i
Cc1cccc(C(=O)NCc2nc(-c3cccc(NC(=O)c4ccoc4C)c3)oc2C)n1	/	/	/	0.3%	/	/
CCc1cccc(C)c1NC(=O)CSc1nc2ccccc2nc1Cc1ccccc1	/	/	/	-10.3%	/	/
COC(=O)c1c(Oc2ccc(C(C)=O)cc2)nnc(-c2ccccc2)c1-c1ccccc1	/	/	/	-0.7%	i	?
COCCCNC(=S)N(CCO)Cc1cc2cc3c(cc2[nH]c1=O)OCCO3	-69.4%	-3.5%	0.651µM*	0.3%	i	?
O=C(Cn1ncc(Cl)c(Cl)c1=O)c1ccc(Cl)cc1	?	-9.5%	9.2µM*	?	?	?
Cc1onc(-c2ccccc2Cl)c1C(=O)Nc1ccc(-c2cn3cccnc3n2)cc1	0.0%	/	-2.6%	5.1%[38.3 µM]	?	i
Cc1nn2c(-c3ccc(S(=O)(=O)N4CCN(CCO)CC4)o3)nnc2c2ccccc12	18.4µM*	-5.8%	-0.1%	1.5%	i	i
COC(=O)c1sccc1NC(=O)c1cccnc1	-0.8%	-3.7%	-0.7%	-1.9%	i	i
SMILES	SW480 rerep	PTAP TSG101 blk	MCF10A rereplic	PINK1 modulator	KB-V1 MDR tox	KB-3-1 cytotox
O=C(Cn1cnc2sc(-c3ccccc3)cc2c1=O)NCc1ccccc1	16.4µM*	-5.4%	4.61µM*	?	i	7.31µM*
O=C(CSc1ccncc1)NCC1Cc2cccc(-c3cncnc3)c2O1 (stereo unspecified)	/	/	/	-0.6%	/	/
COC(=O)c1ccc(NC(=O)CSc2nc(=O)[nH]c3c2CCCC3)cc1	/	/	/	0.6%	/	/
C/C(=N\NC(=O)C1CC1)c1ccc(OC(F)F)cc1	-3.0%	0.2%	8.2%	0.7%	13µM*	?
Cc1ccc(CN(C(=O)COc2ccccc2[N+](=O)[O-])c2ccccn2)o1	/	/	/	-0.2%	i	i
COc1cccc(CNC(=O)c2cc3oc4ccccc4c3n2C)c1OC	-2.8%[9.22 µM]	-5.3%	?	1.5%	6.51µM*	?
Cc1ccc(S(=O)(=O)N2CCc3cc(C(=O)Nc4c(F)cccc4F)ccc32)cc1	/	/	/	-0.5%	i	i
Cn1cc(Br)c(C(=O)NN2C(=O)C3C4C=CC(C5CC45)C3C2=O)n1 (stereo unspecified)	-35.7%	-5.0%	?	0.8%	i	i
CC1Cc2cc(S(=O)(=O)CCC(=O)Nc3ccc(OC(F)(F)F)cc3)ccc2N1C(=O)C1CC1 (stereo unspecified)	/	/	/	4.1%	/	/
OC(COc1ccccc1)CN1CCN(Cc2ccc3c(c2)OCO3)CC1 (stereo unspecified)	-7.3%	2.1%	6.4%	0.5%	i	i
OCC1OC(n2cnc3c(=S)nc[nH]c32)C(O)C1O (stereo unspecified)	5.6%	/	?	5.2%	?	0.581µM*
COc1ccc(C(=O)N[C@H](C(=O)Nc2nc3ccccc3[nH]2)C(C)C)cc1	9.2µM*	-0.1%	?	5.6%	16.4µM*	2.06µM*
O=C(c1ccc(Br)s1)N1CCN(c2ccccn2)CC1	5.6%	0.1%	-0.2%	-0.3%	?	i
CCCc1nc2cc(C)c(Br)c(C)n2c1CC1CCCCC1	/	/	/	5.1%	i	16.4µM*
COc1ccc(CNC(=O)CCC(=O)N2CC3CCCN3c3ccccc32)cc1 (stereo unspecified)	/	/	/	-0.4%	i	i
OCC1OC(n2cnc3c(/C=C(\O)c4ccccc4)ncnc32)C(O)C1O (stereo unspecified)	?	-2.8%	5.8µM*	1.2%	?	?
COCCn1c(-c2ccc(C)cc2)nc2oc3cc(OC)ccc3c(=O)c2c1=O	?	3.8%	-1.7%	0.6%	i	i
COc1ccc(C2=CC(=O)OC(C)(c3ccccc3)O2)cc1 (stereo unspecified)	?	-0.5%	?	4.7%	16.4µM*	i
CN(C)c1ccc(/C=N/N(CCC(=O)NC(C)(C)C)C2=NS(=O)(=O)c3ccccc32)cc1	18.4µM*	?	18.4µM*	7.1%	i	i
